Several values for one entry are separate records, joined by “and”; a condition that tells them apart may be missing. Equal entries are not always repeated. Screen size: about 5,500 compounds; about 2,000 (36%) were called active. Another 18% or so got no clear call; they are omitted. Rule as the data show it: active = normalized growth mostly below about 0.91 (no sharp cut-off); inconclusive = no clear call, values can overlap the other calls; inactive = mostly above about 0.92. This is one part of the list.
Test: chemical genetic growth profiling, strain panel (AID 1159580);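 also: tested at 20 µM; growth read once vehicle control cultures reached saturation at 30 °C; 1 = growth at the plate median or of vehicle wells; lower values mean less growth of the strain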
Details: S. cerevisiae deletion strains, growth OD

Measured: normalized growth

CCC(=O)c1c(O)cc(O)cc1O
inactive: locus YAL013W, strain DEP1, hits give low values 1.01 | locus YAL021C, strain ccr4, hits give low values 0.953 | locus YAL026C, strain drs2, hits give low values 0.975 | locus YAL030W, strain snc1, hits give low values 0.983 | locus YBL061C, strain skt5, hits give low values 0.98 | locus YBR009C, strain hhf1, hits give low values 1.03 | locus YBR021W, strain FUR4, hits give low values 1.03 | locus YBR023C, strain chs3, hits give low values 0.994 | locus YBR171W, strain sec66, hits give low values 0.979 | locus YBR229C, strain ROT2, hits give low values 0.994 | locus YBR231C, strain swc5, hits give low values 0.987 | locus YBR279W, strain paf1, hits give low values 0.992 | locus YCL011C, strain gbp2, hits give low values 0.989 | locus YCL016C, strain dcc1, hits give low values 0.974 | locus YCL029C, strain bik1, hits give low values 0.982 | locus YCL069W, strain vba3, hits give low values 0.992 | locus YCR088W, strain abp1, hits give low values 0.991 | locus YDL005C, strain med2, hits give low values 0.977 | locus YDL035C, strain GPR1, hits give low values 1.01 | locus YDL040C, strain nat1, hits give low values 0.99 | locus YDL074C, strain BRE1, hits give low values 1 | locus YDL101C, strain DUN1, hits give low values 1.01 | locus YDL134C, strain PPH21, hits give low values 1.01 | locus YDL185W, strain tfp1, hits give low values 0.972 | locus YDL192W, strain arf1, hits give low values 0.981 | locus YDR001C, strain nth1, hits give low values 0.987 | locus YDR069C, strain doa4, hits give low values 0.983 | locus YDR101C, strain arx1, hits give low values 0.975 | locus YDR137W, strain rgp1, hits give low values 0.968 | locus YDR150W, strain NUM1, hits give low values 1 | locus YDR159W, strain sac3, hits give low values 0.995 | locus YDR162C, strain NBP2, hits give low values 1 | locus YDR195W, strain ref2 0.955 | locus YDR297W, strain sur2, hits give low values 0.982 | locus YDR318W, strain mcm21, hits give low values 0.977 | locus YDR334W, strain swr1, hits give low values 0.979 | locus YDR335W, strain msn5, hits give low values 0.986 | locus YDR388W, hits give low values 0.981 | locus YDR392W, strain spt3, hits give low values 0.968 | locus YDR502C, strain sam2, hits give low values 0.979 | locus YEL003W, strain gim4, hits give low values 0.99 | locus YEL037C, strain rad23, hits give low values 0.982 | locus YEL061C, strain CIN8 (second series), hits give low values 0.992 | locus YEL061C, strain CIN8, hits give low values 1 | locus YER015W, strain faa2, hits give low values 0.991 | locus YER016W, strain bim1, hits give low values 0.968 | locus YER110C, hits give low values 0.979 | locus YER111C, strain swi4, hits give low values 1 | locus YER155C, strain BEM2 (second series), hits give low values 0.983 | locus YER155C, strain BEM2, hits give low values 0.989 | locus YER167W, strain BCK2, hits give low values 1.01 | locus YFR010W, strain ubp6, hits give low values 0.998 | locus YGL078C, strain dbp3, hits give low values 0.975 | locus YGL086W, strain mad1, hits give low values 0.995 | locus YGL167C, strain pmr1, hits give low values 0.974 | locus YGL173C, strain kem1, hits give low values 1.01 | locus YGL227W, strain vid30, hits give low values 0.993 | locus YGL240W, strain doc1, hits give low values 1 | locus YGL248W, strain PDE1, hits give low values 1.01 | locus YGL253W, strain hxk2, hits give low values 0.986 | locus YGR078C, strain PAC10, hits give low values 1.01 | locus YGR135W, strain pre9, hits give low values 0.985 | locus YGR229C, strain SMI1, hits give low values 0.992 | locus YGR252W, strain gcn5, hits give low values 0.921 | locus YHR013C, strain ard1, hits give low values 0.938 | locus YHR027C, strain rpn1, hits give low values 1.01 | locus YHR030C, strain SLT2, hits give low values 1.01 | locus YHR079C, strain IRE1 (second series), hits give low values 0.978 | locus YHR079C, strain IRE1, hits give low values 1.03 | locus YHR094C, strain hxt1, hits give low values 0.983 | locus YHR129C, strain ARP1, hits give low values 0.999 | locus YHR142W, strain chs7, hits give low values 0.989 | locus YHR200W, strain rpn10, hits give low values 0.972 | locus YIL066C, strain RNR3, hits give low values 1.01 | locus YIL073C, strain SPO22, hits give low values 1.07 | locus YIL125W, strain kgd1, hits give low values 0.984 | locus YIR030C, strain dcg1, hits give low values 0.979 | locus YJL092W, strain hpr5, hits give low values 0.987 | locus YJL095W, strain BCK1 (second series), hits give low values 0.995 | locus YJL095W, strain BCK1, hits give low values 1 and 1.02 | locus YJL115W, strain asf1, hits give low values 0.996 | locus YJL129C, strain trk1, hits give low values 0.996 | locus YJL134W, strain LCB3, hits give low values 0.999 | locus YJL154C, strain vps35, hits give low values 0.975 | locus YJL164C, strain tpk1, hits give low values 0.993 | locus YJL166W, strain qcr8, hits give low values 0.991 | locus YJL168C, strain set2, hits give low values 0.979 | locus YJL187C, strain SWE1 (second series), hits give low values 1.01 | locus YJR043C, strain POL32, hits give low values 1.01 | locus YJR066W, strain TOR1, hits give low values 0.97 | locus YJR075W, strain HOC1, hits give low values 1.01

Reference: PubChem BioAssay AID1159580 (chemical genetic matrix, 2015)
